Shown are actives, neighbours in structure and some others; about 3.8% of the full set was active somewhere.
KCNH2 3.1 inh: qHTS for Inhibitors of KCHN2 3.1: Mutant qHTS. U2OS KCNH2 3.1, thallium flux FluxOr; active compounds read low. activity change, % (tested at about 1.8 µM). Potassium voltage-gated channel subfamily H member 2, brain isoform KCNH2 3.1 (human). hit rate 0.95% among 340,000. AID 720553, 2013;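 active = maximum activity change below -70%; inconclusive = maximum activity change from -70% to -50%; inactive = maximum activity change above -50%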;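 also: thallium influx rate constant from kinetic fluorescence after stimulation buffer; % is scaled to controls: 0 for no effect and ±100 for the full control effect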
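Kinetic fluorescence (2 min after stimulation buffer) measures Tl+ influx through KCNH2 3.1 expressed by viral transduction in U2OS cells; the rate constant is normalized against DMSO controls serving as positive and negative references.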
VDR inh: Inhibitors of the vitamin D receptor (VDR): qHTS. Vitamin D3 receptor (Homo sapiens), P11473. VDR-SRC2-3 peptide fluorescence polarization, 2 h. Potency, µM, inactives show max response, negative = inhibition, most hits filed as inhibitors. hit rate 0.93% among 400,000; also: potency is read from the fitted curve at half-maximal effect; % is scaled to controls: 0 for no effect and ±100 for the full control effect
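The screen uses fluorescence polarization to detect compounds that interfere with recruitment of the SRC2-3 coactivator peptide to VDR; plates are read after 2 h at room temperature.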
CBFb RUNX1 block: qHTS Assay for Compounds Blocking the Interaction Between CBF-beta and RUNX1 for the Treatment of Acute Myeloid Leukemia; Runt-related transcription factor 1 (Homo sapiens) + Core-binding factor subunit beta …; AlphaScreen CBFb-His/RUNX1-biotin binding, biochemical; Potency, µM (highest dose often 59.8 µM), for inactives: at the top dose activity, negative = inhibition, most hits filed as inhibitors; 230,000 tested, under 10 active; AID 1477, 2009; also: % of control where 0% means no effect
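Bead-based AlphaScreen assay; binding partners His-tagged CBF-beta and biotinylated RUNX1 at 30 nM each. Compound exposure 15 min after a 20-min protein preincubation; bead step 90 min; all steps at room temperature.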
hERG WT inh: qHTS for Inhibitors of KCHN2 3.1: Wildtype qHTS; U2OS, BacMam KCNH2, thallium flux FluxOr; active compounds read low; hit rate 0.37% among 340,000; Voltage-gated inwardly rectifying potassium channel KCNH2 (Homo sapiens), Q12809; activity change, % at 1.84 µM;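 active = maximum activity change below -70%; inconclusive = maximum activity change between -70% and -50%; inactive = maximum activity change above -50%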; also: % is scaled to controls: 0 for no effect and ±100 for the full control effect
Target sequence (Q12809 whole entry, looked up): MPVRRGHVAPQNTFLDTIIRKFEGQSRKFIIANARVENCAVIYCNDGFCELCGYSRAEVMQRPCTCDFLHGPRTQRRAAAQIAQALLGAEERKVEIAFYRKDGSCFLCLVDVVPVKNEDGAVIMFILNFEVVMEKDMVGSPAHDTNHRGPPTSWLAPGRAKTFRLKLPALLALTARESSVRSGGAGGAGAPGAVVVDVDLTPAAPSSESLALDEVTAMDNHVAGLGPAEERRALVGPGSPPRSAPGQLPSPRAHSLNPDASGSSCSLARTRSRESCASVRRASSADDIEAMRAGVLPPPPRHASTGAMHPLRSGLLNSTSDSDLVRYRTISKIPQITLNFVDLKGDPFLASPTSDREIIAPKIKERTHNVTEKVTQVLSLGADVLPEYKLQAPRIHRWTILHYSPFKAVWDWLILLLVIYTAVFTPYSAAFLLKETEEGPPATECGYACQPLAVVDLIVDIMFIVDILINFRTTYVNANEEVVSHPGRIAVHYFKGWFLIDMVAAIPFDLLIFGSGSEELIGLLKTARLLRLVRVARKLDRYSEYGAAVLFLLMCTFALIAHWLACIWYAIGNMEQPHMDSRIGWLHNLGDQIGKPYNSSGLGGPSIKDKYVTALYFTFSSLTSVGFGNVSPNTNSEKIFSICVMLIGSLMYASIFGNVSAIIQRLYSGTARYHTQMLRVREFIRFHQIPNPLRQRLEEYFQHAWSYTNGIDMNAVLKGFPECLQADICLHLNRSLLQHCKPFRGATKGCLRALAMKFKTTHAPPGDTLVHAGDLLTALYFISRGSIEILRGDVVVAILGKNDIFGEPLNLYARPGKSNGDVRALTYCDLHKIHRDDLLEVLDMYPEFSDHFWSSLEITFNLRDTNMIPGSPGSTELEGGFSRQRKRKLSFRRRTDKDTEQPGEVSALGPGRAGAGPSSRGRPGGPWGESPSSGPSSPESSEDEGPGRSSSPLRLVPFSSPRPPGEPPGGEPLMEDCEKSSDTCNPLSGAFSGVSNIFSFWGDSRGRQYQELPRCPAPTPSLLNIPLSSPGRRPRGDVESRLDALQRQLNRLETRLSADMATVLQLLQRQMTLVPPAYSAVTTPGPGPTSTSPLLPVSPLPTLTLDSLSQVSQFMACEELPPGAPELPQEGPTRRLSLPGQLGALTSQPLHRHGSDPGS
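U2OS cells were transduced with wild-type KCNH2 virus (2.03 x 10^8 / mL) for 4 h at room temperature, then cultured overnight at 37 C. Thallium flux was read with FluxOr dye. Rate constants were normalized to DMSO controls.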
MBNL1 CUG block: qHTS Assay for Inhibitors of MBNL1-poly(CUG) RNA binding | Muscleblind-like protein 1 (Homo sapiens), Q9NR56 | TR-FRET MBNL1-His/biotin-(CUG)12 binding, 665/545 ratio | Potency, µM (doses to about 57.5 µM), inactives show at the highest dose activity change, negative = inhibition, usual class: inhibitors | hit rate 0.036% among 280,000; active = well fitted inhibition curve with a large enough effect in the signal ratio, with a control signal flat, not every such curve was filed as active; inconclusive = small, poorly fitted or top-dose-only effect, or effect the other way, or a change in a side signal; inactive = no such curve, though single readings can be large or run the other way; the % refers to the signal ratio; also: potency is read from the fitted curve at half-maximal effect; % is scaled to controls: 0 for no effect and ±100 for the full control effect
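Compound titration spanned 92 nM–58 uM against the MBNL1-His/biotin-(CUG)12 complex. After 60 min at room temperature with 5 nM streptavidin-XL665 and 0.055 ng/ul terbium anti-His, ratiometric 665/545 nm emission (Ex 340 nm) normalized to controls.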
PLK1 PBD inh: qHTS for Inhibitors of PLK1-PDB (polo-like kinase 1 - polo-box domain): Primary Screen | Serine/threonine-protein kinase PLK1 (Homo sapiens), P53350 | Plk1 PBD binding of FITC phosphopeptide, fluorescence polarization | Potency, µM, inactives show max response, negative = inhibition, usual class: inhibitors | hit rate 2.8% among 360,000 | AID 720504, 2013; also: potency is read from the fitted curve at half-maximal effect; series mostly up to about 57 µM; % is scaled to controls: 0 for no effect and ±100 for the full control effect; nearly all actives have a fitted effect of over 65% in size
* = called active by the depositor. Unless noted, calls follow the shape of the dose curve; as a rule, active = well fitted curve in the direction sought with a large enough effect; inconclusive = small, poorly fitted or top-dose-only effect, or another doubt; inactive = no such curve, though single readings can be large; an effect the other way counts as inactive or inconclusive.

`COc1cccc(CN2CC(C(=O)NCCCc3ccc(C)cc3)CCC2=O)c1` (stereo unspecified) gave KCNH2 3.1 inh -86*, VDR inh -2%, hERG WT inh 7, MBNL1 CUG block -7% and PLK1 PBD inh -13%.
`Cc1cc(C(=O)N/N=C2/CC(C)CC(C)(C)C2)c(C)o1` (stereo unspecified) gave KCNH2 3.1 inh -6, VDR inh -29%, CBFb RUNX1 block -6%, hERG WT inh -2, MBNL1 CUG block 1% and PLK1 PBD inh 21µM*.
Screening Cc1ccc([N+](=O)[O-])cc1S(=O)(=O)N1CCC(C)CC1 returned KCNH2 3.1 inh -3, VDR inh 2%, CBFb RUNX1 block -9%, hERG WT inh -6, MBNL1 CUG block inconclusive and PLK1 PBD inh 38µM*.
`N=c1ncn(C2OC(CO)C(O)C2O)c2nc(Br)[nH]c12` (stereo unspecified) gave KCNH2 3.1 inh -168*, hERG WT inh -228* and PLK1 PBD inh 0%.
Cc1cc(C)c2c(C)c(C(=O)N3CCC(c4nc5ccccc5s4)CC3)oc2c1 was read as VDR inh 9%.
`Cc1c(CC(=O)N[C@@H](CCCNC(N)=O)C(=O)O)c(=O)oc2cc3oc4c(c3cc12)CCCC4` gave MBNL1 CUG block -5%.
Screening CCOC(=O)C1CCCN(S(=O)(=O)c2ccc3c(c2)CCN3C(=O)CC)C1 (stereo unspecified) returned VDR inh -16%.
For CCN(CC(=O)Nc1ccc(OC)cc1)C(=O)Cc1cccs1 the results were KCNH2 3.1 inh -152*, VDR inh 6%, hERG WT inh 0 and PLK1 PBD inh -7%.
Screening CSc1nnc(Cn2c(=O)sc3ccccc32)n1C returned KCNH2 3.1 inh 0, VDR inh -19%, CBFb RUNX1 block 3%, hERG WT inh -2, MBNL1 CUG block 0% and PLK1 PBD inh -8%.
Cc1cc2ccccc2nc1SCC(=O)NC1CCCC1 was read as KCNH2 3.1 inh 2, VDR inh inconclusive, CBFb RUNX1 block 0%, hERG WT inh 0, MBNL1 CUG block 4% and PLK1 PBD inh 24µM*.
`O=C(COc1ccccc1C(=O)O)Nc1cccc2ccccc12` gave KCNH2 3.1 inh -9, VDR inh 6%, hERG WT inh -7 and PLK1 PBD inh -8%.
For CCOC(=O)Cn1c(=O)c2c(nc(N3CCOCC3)n2Cc2ccccc2)n(C)c1=O the results were VDR inh -6%.
`CC(C)Cn1cnc2c1c(=O)n(CC(=O)Nc1ccc3c(c1)OCO3)c(=O)n2Cc1ccccc1` gave KCNH2 3.1 inh 3, VDR inh -14%, CBFb RUNX1 block 1%, hERG WT inh -86*, MBNL1 CUG block 2% and PLK1 PBD inh inconclusive.
CCCC(=O)N1CC(=O)Nc2ccc(Cl)cc2C1c1ccccc1 (stereo unspecified) was read as VDR inh -13%.
Screening Cc1noc(C)c1S(=O)(=O)Nc1c(C)n(C)n(-c2ccccc2)c1=O returned KCNH2 3.1 inh -26, VDR inh 3%, CBFb RUNX1 block 6%, hERG WT inh -79*, MBNL1 CUG block 0% and PLK1 PBD inh -4%.
For O=C(CSc1ccc(Cl)cc1)NCc1ccco1 the results were KCNH2 3.1 inh -10, VDR inh -9%, CBFb RUNX1 block 14%, hERG WT inh -18, MBNL1 CUG block -5% and PLK1 PBD inh -5%.
Screening O=C(NC(=O)c1ccc(Cl)cc1)Nc1cc(N2CCCCC2)ncn1 returned KCNH2 3.1 inh -5, VDR inh inconclusive, hERG WT inh -1 and PLK1 PBD inh 27µM*.
Screening CCOC(=O)c1cc(C#N)c(SC)nc1C returned KCNH2 3.1 inh -14, VDR inh 8%, CBFb RUNX1 block -6%, hERG WT inh -6 and PLK1 PBD inh -7%.
CC1=C(C(=O)NCc2ccc(Cl)cc2)C2(CCCCC2)OC1=O was read as VDR inh -10%.
`c1ccc2c(C3=NNC(=NC4CCCCC4)SC3)c[nH]c2c1` gave KCNH2 3.1 inh -86*, VDR inh 0%, CBFb RUNX1 block -2%, hERG WT inh 4 and PLK1 PBD inh -24%.
For Cc1ccc2nc(N3CCN(c4cccc(C(F)(F)F)c4)CC3)c3nnnn3c2c1 the results were VDR inh 8%.
`O=C(Nc1nc(-c2ccccc2)c(-c2ccccc2)o1)c1ccc(F)cc1` gave KCNH2 3.1 inh 6, VDR inh -9%, CBFb RUNX1 block -6%, hERG WT inh -7, MBNL1 CUG block -3% and PLK1 PBD inh 3µM*.
Screening Cc1ncc([N+](=O)[O-])n1CCOC(=O)NC(NCc1ccccc1)C(Cl)(Cl)Cl (stereo unspecified) returned KCNH2 3.1 inh -26, VDR inh 0%, CBFb RUNX1 block 3%, hERG WT inh -3, MBNL1 CUG block inconclusive and PLK1 PBD inh -4%.
For CCOC(=O)C1CCCN(Cc2c(C(=O)N3CCCCC3)nc3c(C)cccn23)C1 (stereo unspecified) the results were KCNH2 3.1 inh 3, VDR inh -10%, CBFb RUNX1 block 6%, hERG WT inh 6, MBNL1 CUG block 9% and PLK1 PBD inh -10%.
Screening CCOc1ccc(S(=O)(=O)N/N=C(\C)c2ccc(OC)cc2OC)cc1 returned KCNH2 3.1 inh -1, VDR inh inconclusive, CBFb RUNX1 block -27%, hERG WT inh 4 and PLK1 PBD inh 15µM*.
Screening Oc1ccc(/C=N/NC(=S)Nc2cccnc2)c(O)c1 returned KCNH2 3.1 inh -137*, VDR inh -3%, hERG WT inh -176*, MBNL1 CUG block 47% and PLK1 PBD inh inconclusive.
Screening COc1ccc(OC)c2sc(NC(=O)C(C)C)nc12 returned KCNH2 3.1 inh -5, VDR inh -5%, CBFb RUNX1 block -2%, hERG WT inh -3, MBNL1 CUG block -6% and PLK1 PBD inh -8%.
COc1ccc(C(=O)COC(=O)CCN2C(=O)C3C4CCC(C4)C3C2=O)cc1 (stereo unspecified) was read as KCNH2 3.1 inh 6, VDR inh -3%, CBFb RUNX1 block -1%, hERG WT inh 14, MBNL1 CUG block 4% and PLK1 PBD inh -8%.
For Cc1cccc(Cn2c(SCCN3CCCCC3)nc3c2c(=O)[nH]c(=O)n3C)c1 the results were KCNH2 3.1 inh -81*, VDR inh -10%, CBFb RUNX1 block 8%, hERG WT inh -34, MBNL1 CUG block 4% and PLK1 PBD inh -17%.
